Test results taken from PubChem BioAssay (Tox21).
Records with an inconclusive call do not appear. Where a call stands in place of a potency, no number is given. Calls of active or inactive are those of the source. Calls come from the whole dose curve; as a rule, active = well fitted inhibition curve with a large enough effect in the signal ratio in the repeat runs (not every such curve was filed as active); inconclusive = weak or mixed curves, or effect the other way; inactive = flat fitted curve, though single readings scatter; the % refers to the signal ratio.

Test: cAMP Responsive Elements (CRE) small molecule antagonists, cell-based qHTS assay (AID 1963591)
Conditions: CRE-bla HEK293T, beta-lactamase FRET ratio; series mostly up to 92.4 µM
Source text: U.S. Tox21 Program National Center for Advancing Translational Sciences [NCATS] Division of Preclinical Innovation [DPI] U.S. Environmental Protection Agency [EPA] National Institutes of Environmental Health Sciences [NIEHS] National Toxicology Program [NTP] U.S. Food and Drug Administration [FDA] Tox21 Assay Overview: CREB (cyclic-AMP Responsive Element Binding Protein) is a cellular transcription factor. It binds to certain DNA sequences called cAMP Responsive Elements (CRE) and regulates the transcription of the genes. […] This cell line can be used to find agonists/antagonists of the cyclic AMP signaling pathway. The activation of the report gene under culture conditions can be detected by fluorescence intensity. This cell line has been used to screen the Tox21 10K compound library to […].
Tox21 Assay Protocol Summary: CRE-bla Hek 293T cells were suspended in assay medium (DMEM containing 10% dialyzed FBS, 0.1 mM NEAA, 1 mM sodium pyruvate and 25 mM HEPES) and dispensed at 2,000 cells/4 uL /well into 1536-well black wall/clear bottom plates using a Multidrop Combi (ThermoFisher Scientific, Waltham, MA) dispenser. After the assay plates were incubated at 37 C/5% CO2 for 18 hrs, 23 nL of compounds dissolved in DMSO, positive controls or DMSO only was transferred to the assay plate by a pintool workstation (Kalypsys, San Diego, CA), followed by addition of 1 […] uL of 1.25uM NKH477 (0.25 uM as final concentration) in assay medium using a Flying Reagent Dispenser (Aurora Discovery, San Diego, CA). The plates were incubated at 37 C and 5% CO2 for 3 hrs. Then 1 uL of LiveBLAzer B/G FRET substrate (Invitrogen, Carlsbad, CA) was added to each well using Bioraptr Flying Reagent Dispenser (FRD, Aurora Discovery, San Diego, CA). The plates were incubated at room temperature for 2 h.
Potency is the fitted concentration of half-maximal effect.

Structure (SMILES) | Potency | activity change, negative = inhibition
O=C(Nc1ccc(C(=O)O)c(O)c1)c1ccccc1 | inactive | –
C[N+]1(C)CCC(OC(=O)C(O)(c2ccccc2)C2CCCC2)C1 (stereo not given) | inactive | –
O=C(O)CN(CCOCCOCCN(CC(=O)O)CC(=O)O)CC(=O)O | – | 0.383% [at 0.349 µM] (inactive)
O=C(O)/C=C(\CC(=O)O)C(=O)O | inactive | –
CC(N)=O | inactive | –
Cc1cc(C)c(C)c(C)c1 | inactive | –
C[Si](Cl)(c1ccccc1)c1ccccc1 | inactive | –
Cc1cc(Cl)c(C)cc1Cl | inactive | –
CCN(CC)c1ccc2c(c1)Oc1cc(N(CC)CC)ccc1C21OC(=O)c2ccccc21 | inactive | –
CSc1ccc(O)cc1C | inactive | –
CCOc1ccc(OCC)c(Cl)c1 | inactive | –
CCN1CCC[C@H]1CNC(=O)c1c(OC)ccc(Br)c1OC | inactive | –
Nc1cc(N)cc(C(=O)O)c1 | inactive | –
CCC(CC)Nc1ccc(C)c(C)c1 | inactive | –
CCOC(=O)C1=C[C@]2(CC)CCCN3CCc4c(n1c1ccccc41)[C@@H]32 | inactive | –
COCCOC(=O)CC#N | inactive | –
Cc1ccc(C(N)=O)cc1N | inactive | –
CC(=O)OCC(=O)[C@@]1(O)[C@H](C)C[C@H]2[C@@H]3CCC4=CC(=O)C=C[C@]4(C)[C@@]3(F)[C@@H](O)C[C@@]21C | inactive | –
CC(=O)c1ccc(OCC(=O)N2CCCCC2)cc1 | inactive | –
CNCCCC1c2ccccc2C=Cc2ccccc21 | inactive | –

Structure (SMILES) | Potency | activity change, negative = inhibition
COC(=O)c1cc(Cl)cc(Cl)c1 | inactive | –
Cc1nc(-c2ccccn2)ncc1C(=O)Nn1cc(C)c2cc(F)ccc21 | inactive | –
O=S(=O)(c1cccc2cnccc12)N1CCCNCC1 | 29.8 µM (active) | –
C[C@@H]1C[C@H]2[C@@H]3C[C@H](F)C4=CC(=O)C=C[C@]4(C)[C@@]3(F)[C@@H](O)C[C@]2(C)[C@@]1(O)C(=O)CO | inactive | –
NC(N)=NN=C(/C=C/c1ccc([N+](=O)[O-])o1)/C=C/c1ccc([N+](=O)[O-])o1 | 29.8 µM (active) | –
CCCCCCCCCCCCC1CO1 (stereo not given) | inactive | –
COc1ccnc2c1CCCCC2S(=O)c1nc2ccccc2[nH]1 (stereo not given) | inactive | –
CCCCCC(C)O (stereo not given) | inactive | –
Cc1cccc(C)c1NC(=O)CN(CC(=O)O)CC(=O)O | inactive | –
C=C(C)[C@@H]1CC=C(C)C(=O)C1 | inactive | –
CC(=O)OCC=C(C)C | inactive | –
CCCCCCC(O)CCCCCCCCCCC(=O)O (stereo not given) | inactive | –
Oc1ccc2c(c1)Cc1ccccc1-2 | inactive | –
CCC(C)N (stereo not given) | inactive | –
CN1C(C)(C)CC(O)CC1(C)C | inactive | –
Cc1ccc(S(=O)(=O)NC(=O)NC2CCCCC2)cc1 | inactive | –
CC1(C)[C@@H](OC(=O)CCC(=O)O)CC[C@]2(C)[C@H]3C(=O)C=C4[C@@H]5C[C@@](C)(C(=O)O)CC[C@]5(C)CC[C@@]4(C)[C@]3(C)CC[C@@H]12 | inactive | –
O=C(O)c1cc(Br)c(O)c(Br)c1 | inactive | –
Cc1ccc(Cl)cc1N | inactive | –
OCCC1CCCCN1 (stereo not given) | inactive | –
